These results are taken from ChEMBL document CHEMBL1961873, “Compounds: GSK PKIS; Assays: Nanosyn kinase panel” (2012).

Assay [1] concerns the target Protein kinase C gamma type (Homo sapiens) (UniProt P05129). As to conditions: at 1 µM.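 Further: each value is an averaged percent inhibition of the enzyme.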
In assay [2] the target is T1, Protein kinase C iota type (Homo sapiens) (UniProt P41743).
T1 sequence (whole entry): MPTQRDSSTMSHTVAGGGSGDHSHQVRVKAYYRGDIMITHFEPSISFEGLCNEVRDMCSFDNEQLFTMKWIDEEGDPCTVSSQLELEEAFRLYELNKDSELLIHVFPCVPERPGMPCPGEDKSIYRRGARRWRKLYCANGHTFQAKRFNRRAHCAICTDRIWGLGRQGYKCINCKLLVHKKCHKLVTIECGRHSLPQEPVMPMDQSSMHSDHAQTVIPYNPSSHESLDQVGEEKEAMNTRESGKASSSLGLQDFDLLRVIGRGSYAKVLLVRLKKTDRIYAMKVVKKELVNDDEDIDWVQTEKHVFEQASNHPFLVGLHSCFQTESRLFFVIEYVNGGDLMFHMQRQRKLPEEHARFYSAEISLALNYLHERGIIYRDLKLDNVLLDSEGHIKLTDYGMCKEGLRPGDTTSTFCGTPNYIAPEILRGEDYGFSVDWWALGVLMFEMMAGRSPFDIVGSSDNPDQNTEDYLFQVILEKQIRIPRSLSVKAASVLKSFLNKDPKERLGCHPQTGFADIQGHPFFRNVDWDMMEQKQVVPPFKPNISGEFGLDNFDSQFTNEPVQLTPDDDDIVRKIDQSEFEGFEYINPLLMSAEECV
As to conditions: at 0.1 µM.

The target in assay [3] is T1, Protein kinase C iota type (Homo sapiens). As to conditions: at 1 µM.
In assay [4] the target is Protein kinase C theta type (Homo sapiens) (UniProt Q04759). The settings on record: at 0.1 µM.
Assay [5] has the same target. As to conditions: at 1 µM.
Assay [6] concerns the target Protein kinase C beta type (Homo sapiens) (UniProt P05771). The settings on record: at 0.1 µM.
Assay [7] has the same target. As to conditions: at 1 µM.
Assay [8] deals with T2, Serine/threonine-protein kinase D1 (Homo sapiens) (UniProt Q15139).
T2 sequence (whole entry): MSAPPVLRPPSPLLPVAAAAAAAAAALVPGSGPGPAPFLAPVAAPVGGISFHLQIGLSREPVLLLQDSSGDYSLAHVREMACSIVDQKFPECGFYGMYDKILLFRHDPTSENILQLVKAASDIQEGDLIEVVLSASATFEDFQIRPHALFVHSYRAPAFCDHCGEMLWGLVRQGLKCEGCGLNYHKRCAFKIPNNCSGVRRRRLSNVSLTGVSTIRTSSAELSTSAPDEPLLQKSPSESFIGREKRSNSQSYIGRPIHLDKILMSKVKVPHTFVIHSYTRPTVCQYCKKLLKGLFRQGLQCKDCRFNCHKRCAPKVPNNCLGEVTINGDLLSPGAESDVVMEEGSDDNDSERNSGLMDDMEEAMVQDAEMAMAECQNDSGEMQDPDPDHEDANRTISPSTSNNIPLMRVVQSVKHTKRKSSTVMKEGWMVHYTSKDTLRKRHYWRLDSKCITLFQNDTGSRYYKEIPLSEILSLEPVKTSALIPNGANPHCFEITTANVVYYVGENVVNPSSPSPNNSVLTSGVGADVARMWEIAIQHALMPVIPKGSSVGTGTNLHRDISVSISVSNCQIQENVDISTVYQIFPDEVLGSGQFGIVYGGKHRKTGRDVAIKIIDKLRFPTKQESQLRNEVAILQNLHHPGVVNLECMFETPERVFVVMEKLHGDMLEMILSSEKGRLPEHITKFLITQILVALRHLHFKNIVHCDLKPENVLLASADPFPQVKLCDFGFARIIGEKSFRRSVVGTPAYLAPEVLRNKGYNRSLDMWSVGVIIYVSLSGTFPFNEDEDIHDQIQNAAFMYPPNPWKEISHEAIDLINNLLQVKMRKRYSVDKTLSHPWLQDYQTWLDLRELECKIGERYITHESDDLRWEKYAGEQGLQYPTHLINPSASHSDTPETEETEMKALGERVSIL
As to conditions: at 0.1 µM.

Assay [9] deals with T2, Serine/threonine-protein kinase D1 (Homo sapiens). The settings on record: at 1 µM.
In assay [10] the target is T3, Serine/threonine-protein kinase D2 (Homo sapiens) (UniProt Q9BZL6).
T3 sequence (whole entry): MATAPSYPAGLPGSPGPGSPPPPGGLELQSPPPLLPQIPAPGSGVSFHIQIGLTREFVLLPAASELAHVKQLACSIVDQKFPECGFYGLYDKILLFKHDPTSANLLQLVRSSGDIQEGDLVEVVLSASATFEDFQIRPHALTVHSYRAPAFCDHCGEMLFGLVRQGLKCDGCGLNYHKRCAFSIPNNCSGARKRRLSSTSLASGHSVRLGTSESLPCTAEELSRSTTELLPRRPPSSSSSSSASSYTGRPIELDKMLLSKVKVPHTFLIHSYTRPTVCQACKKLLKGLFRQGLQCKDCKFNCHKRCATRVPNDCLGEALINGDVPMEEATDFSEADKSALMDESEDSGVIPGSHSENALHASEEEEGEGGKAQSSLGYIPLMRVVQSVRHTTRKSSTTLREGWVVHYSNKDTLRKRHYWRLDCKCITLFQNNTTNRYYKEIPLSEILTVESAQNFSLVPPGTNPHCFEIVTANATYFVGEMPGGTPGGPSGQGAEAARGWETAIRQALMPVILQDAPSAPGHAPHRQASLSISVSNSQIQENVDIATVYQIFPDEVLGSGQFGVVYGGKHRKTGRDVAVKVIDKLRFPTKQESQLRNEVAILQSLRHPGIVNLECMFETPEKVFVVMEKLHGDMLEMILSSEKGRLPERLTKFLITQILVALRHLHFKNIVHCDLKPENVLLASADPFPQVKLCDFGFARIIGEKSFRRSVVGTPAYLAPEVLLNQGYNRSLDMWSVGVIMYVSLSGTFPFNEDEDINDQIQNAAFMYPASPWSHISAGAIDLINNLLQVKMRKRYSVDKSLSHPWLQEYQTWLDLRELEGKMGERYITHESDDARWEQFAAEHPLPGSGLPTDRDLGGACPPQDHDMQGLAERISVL
As to conditions: at 0.1 µM.

Assay [11] concerns the target T3, Serine/threonine-protein kinase D2 (Homo sapiens). As to conditions: at 1 µM.
The target in assay [12] is T4, Serine/threonine-protein kinase D3 (Homo sapiens) (UniProt O94806).
T4 sequence (whole entry): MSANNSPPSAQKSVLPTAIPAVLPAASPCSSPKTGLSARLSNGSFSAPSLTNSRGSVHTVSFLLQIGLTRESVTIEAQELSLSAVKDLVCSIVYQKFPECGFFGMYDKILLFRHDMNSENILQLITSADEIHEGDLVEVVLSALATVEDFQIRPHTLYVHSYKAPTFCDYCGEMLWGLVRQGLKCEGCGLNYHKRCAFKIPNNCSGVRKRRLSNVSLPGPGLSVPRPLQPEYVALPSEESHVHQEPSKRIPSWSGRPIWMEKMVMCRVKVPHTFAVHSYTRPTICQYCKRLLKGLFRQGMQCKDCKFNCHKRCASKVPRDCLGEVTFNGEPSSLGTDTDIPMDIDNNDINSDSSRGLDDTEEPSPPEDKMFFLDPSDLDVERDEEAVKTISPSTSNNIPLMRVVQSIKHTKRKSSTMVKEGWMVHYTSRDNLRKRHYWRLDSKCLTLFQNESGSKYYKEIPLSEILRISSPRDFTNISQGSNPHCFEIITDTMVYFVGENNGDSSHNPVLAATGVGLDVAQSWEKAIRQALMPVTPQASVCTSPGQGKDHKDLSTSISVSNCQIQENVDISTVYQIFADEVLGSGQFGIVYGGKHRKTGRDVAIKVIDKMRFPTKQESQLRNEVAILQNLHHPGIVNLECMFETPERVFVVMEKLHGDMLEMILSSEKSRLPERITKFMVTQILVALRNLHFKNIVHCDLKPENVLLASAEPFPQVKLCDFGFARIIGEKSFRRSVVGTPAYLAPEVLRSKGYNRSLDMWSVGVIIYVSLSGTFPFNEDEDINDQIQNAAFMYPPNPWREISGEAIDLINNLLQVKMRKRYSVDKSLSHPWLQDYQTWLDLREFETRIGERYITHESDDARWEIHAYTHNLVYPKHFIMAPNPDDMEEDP
As to conditions: at 0.1 µM.

For assay [13], the target named is T4, Serine/threonine-protein kinase D3 (Homo sapiens). The settings on record: at 1 µM.
The target of assay [14] is T5, cGMP-dependent protein kinase 1 (Homo sapiens) (UniProt Q13976).
T5 sequence (whole entry): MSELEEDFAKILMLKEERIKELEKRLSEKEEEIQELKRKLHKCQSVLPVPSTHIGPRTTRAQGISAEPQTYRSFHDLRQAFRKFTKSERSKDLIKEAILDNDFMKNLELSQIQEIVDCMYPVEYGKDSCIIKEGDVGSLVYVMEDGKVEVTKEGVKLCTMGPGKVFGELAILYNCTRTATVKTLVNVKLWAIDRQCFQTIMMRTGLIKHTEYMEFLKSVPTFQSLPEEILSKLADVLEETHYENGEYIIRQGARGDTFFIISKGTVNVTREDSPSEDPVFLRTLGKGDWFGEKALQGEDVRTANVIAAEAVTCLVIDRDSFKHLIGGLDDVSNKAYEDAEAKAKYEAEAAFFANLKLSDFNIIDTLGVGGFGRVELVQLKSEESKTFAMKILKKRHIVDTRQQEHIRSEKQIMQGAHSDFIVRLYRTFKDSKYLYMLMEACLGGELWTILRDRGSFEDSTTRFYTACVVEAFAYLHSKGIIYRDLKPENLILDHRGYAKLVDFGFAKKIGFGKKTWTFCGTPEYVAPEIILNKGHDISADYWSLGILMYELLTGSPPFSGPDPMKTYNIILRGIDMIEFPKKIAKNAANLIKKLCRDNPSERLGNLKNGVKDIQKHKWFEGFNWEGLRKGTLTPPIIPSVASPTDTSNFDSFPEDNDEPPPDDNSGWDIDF
As to conditions: at 0.1 µM.

Assay [15] addresses T5, cGMP-dependent protein kinase 1 (Homo sapiens). The settings on record: at 1 µM.
The target in assay [16] is T6, cGMP-dependent protein kinase 2 (Homo sapiens) (UniProt Q13237).
T6 sequence (whole entry): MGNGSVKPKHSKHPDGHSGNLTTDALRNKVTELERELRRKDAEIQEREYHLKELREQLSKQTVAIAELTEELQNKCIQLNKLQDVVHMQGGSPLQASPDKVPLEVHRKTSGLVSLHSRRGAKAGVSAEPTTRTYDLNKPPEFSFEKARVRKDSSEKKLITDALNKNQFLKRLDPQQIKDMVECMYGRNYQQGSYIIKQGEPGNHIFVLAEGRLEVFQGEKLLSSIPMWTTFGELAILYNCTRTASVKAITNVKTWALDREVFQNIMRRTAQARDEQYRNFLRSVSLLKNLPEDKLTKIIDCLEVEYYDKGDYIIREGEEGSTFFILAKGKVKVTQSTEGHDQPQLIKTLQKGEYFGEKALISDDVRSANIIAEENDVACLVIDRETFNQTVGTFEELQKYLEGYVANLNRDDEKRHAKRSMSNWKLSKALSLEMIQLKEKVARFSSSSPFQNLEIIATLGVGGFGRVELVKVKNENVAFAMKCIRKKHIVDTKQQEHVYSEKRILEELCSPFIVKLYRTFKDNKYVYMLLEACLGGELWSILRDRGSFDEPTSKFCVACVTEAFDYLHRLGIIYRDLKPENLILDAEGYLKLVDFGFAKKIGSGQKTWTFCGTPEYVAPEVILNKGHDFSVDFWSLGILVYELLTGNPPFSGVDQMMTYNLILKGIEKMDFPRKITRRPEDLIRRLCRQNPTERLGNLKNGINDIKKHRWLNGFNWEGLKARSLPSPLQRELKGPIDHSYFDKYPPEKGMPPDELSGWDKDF
As to conditions: at 0.1 µM.

The target in assay [17] is T6, cGMP-dependent protein kinase 2 (Homo sapiens). As to conditions: at 1 µM.
Assay [18] has as its target T7, cAMP-dependent protein kinase catalytic subunit PRKX (Homo sapiens) (UniProt P51817).
T7 sequence (whole entry): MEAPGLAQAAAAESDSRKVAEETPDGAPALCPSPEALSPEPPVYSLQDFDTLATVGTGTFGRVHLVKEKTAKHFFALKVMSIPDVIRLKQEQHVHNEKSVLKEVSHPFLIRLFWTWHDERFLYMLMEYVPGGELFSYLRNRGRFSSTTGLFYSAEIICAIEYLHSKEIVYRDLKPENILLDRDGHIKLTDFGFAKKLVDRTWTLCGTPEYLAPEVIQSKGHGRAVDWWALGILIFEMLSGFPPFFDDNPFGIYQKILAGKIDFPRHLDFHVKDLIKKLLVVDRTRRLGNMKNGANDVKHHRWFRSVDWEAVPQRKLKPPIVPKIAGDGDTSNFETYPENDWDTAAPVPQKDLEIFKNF
The settings on record: at 0.1 µM.

For assay [19], the target named is T7, cAMP-dependent protein kinase catalytic subunit PRKX (Homo sapiens). The settings on record: at 1 µM.
Assay [20] deals with Rho-associated protein kinase 1 (Homo sapiens) (UniProt Q13464). As to conditions: at 0.1 µM.

SMILES strings stand for the structures.

Chain of Protein kinase C theta type (Homo sapiens) (Q04759 whole entry, looked up): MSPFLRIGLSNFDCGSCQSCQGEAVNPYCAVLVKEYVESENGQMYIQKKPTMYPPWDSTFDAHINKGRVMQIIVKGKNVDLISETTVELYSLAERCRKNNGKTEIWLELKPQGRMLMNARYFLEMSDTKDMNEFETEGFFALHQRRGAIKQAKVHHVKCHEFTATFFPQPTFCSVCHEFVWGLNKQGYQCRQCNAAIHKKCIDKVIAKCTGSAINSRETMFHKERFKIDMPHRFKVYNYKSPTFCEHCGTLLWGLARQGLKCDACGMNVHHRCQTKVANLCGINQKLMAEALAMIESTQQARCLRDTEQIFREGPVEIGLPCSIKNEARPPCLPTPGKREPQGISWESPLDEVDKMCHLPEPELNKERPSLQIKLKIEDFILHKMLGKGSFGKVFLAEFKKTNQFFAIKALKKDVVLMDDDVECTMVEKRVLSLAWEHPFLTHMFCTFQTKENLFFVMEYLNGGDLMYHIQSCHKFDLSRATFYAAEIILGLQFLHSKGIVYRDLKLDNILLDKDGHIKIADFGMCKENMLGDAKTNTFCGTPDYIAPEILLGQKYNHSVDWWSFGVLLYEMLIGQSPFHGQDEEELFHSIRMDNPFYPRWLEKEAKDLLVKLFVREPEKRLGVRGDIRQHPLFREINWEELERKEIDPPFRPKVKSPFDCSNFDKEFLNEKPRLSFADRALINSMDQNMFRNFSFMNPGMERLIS
Chain of Protein kinase C beta type (Homo sapiens) (P05771 2-671 limits assumed): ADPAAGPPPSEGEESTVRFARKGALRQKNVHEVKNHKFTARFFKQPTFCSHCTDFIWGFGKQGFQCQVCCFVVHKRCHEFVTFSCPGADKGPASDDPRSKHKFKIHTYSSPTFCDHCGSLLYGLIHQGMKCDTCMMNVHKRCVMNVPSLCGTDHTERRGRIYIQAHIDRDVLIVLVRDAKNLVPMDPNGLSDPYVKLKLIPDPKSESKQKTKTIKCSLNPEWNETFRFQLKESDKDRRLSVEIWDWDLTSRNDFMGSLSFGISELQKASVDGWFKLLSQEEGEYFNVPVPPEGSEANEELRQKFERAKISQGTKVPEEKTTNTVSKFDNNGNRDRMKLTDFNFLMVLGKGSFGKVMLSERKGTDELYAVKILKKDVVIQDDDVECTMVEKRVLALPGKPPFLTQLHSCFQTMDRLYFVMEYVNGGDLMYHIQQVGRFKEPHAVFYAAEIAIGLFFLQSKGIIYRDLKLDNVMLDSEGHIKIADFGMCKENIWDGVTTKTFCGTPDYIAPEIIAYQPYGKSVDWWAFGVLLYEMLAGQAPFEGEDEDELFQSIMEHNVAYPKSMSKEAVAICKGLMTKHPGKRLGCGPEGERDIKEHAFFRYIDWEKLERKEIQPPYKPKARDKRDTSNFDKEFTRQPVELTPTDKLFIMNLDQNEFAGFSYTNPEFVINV
Chain of Rho-associated protein kinase 1 (Homo sapiens) (Q13464 2-1354 limits assumed): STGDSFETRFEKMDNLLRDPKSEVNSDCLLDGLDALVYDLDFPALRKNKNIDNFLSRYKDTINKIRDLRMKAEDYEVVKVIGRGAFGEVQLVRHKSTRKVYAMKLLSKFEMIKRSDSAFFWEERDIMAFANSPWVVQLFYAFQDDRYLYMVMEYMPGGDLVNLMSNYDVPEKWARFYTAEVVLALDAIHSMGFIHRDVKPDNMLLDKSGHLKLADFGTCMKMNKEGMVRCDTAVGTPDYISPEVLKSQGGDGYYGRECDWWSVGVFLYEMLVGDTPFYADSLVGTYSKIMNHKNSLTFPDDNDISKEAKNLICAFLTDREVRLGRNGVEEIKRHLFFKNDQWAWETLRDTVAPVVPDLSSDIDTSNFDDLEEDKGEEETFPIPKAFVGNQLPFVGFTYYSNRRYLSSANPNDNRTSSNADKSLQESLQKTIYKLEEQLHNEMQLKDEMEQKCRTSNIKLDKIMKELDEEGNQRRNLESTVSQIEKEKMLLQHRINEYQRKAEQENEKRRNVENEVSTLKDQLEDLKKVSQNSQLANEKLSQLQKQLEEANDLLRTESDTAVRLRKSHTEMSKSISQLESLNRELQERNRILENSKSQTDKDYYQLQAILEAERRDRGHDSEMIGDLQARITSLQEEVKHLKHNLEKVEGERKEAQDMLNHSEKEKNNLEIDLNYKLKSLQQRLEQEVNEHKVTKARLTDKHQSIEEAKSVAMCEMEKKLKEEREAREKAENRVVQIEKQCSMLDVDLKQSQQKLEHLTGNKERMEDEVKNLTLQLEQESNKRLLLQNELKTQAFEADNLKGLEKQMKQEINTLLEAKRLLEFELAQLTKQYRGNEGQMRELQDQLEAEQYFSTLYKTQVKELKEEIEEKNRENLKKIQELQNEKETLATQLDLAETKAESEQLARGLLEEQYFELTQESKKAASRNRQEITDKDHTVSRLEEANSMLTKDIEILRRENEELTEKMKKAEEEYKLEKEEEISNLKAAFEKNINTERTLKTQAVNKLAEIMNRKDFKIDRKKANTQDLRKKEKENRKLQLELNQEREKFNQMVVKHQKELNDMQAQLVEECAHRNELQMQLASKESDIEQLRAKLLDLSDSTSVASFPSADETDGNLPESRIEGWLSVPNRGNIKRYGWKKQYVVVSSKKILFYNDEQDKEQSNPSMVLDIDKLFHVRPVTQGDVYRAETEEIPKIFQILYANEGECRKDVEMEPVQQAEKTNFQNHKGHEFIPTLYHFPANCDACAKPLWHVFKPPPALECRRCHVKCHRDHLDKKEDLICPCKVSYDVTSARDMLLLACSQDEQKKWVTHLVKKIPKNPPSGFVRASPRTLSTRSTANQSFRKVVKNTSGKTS

`CCn1c(-c2nonc2N)nc2c(C#CC(C)(C)O)ncc(OCC3CCNCC3)c21`: the inhibition in [1] is 39.9%; in assay [2] it was -0.7%; in assay [3], 13.5%; in assay [4] it was 21.5%; in assay [5], 65.5%; in assay [6], 8.97%. Besides, the inhibition was 37.6% in assay [7]; -0.45% in assay [8]; 6.01% in assay [9]; -0.27% in [10]; 3.59% in [11]; 0.21% in [12]. The inhibition in assay [13] is 4.23%; in [14] it was 9.8%; in assay [15] it was 48.9%; in assay [16], 35.4%; in [17] it was 70.1%; in assay [18] it was 45.6%. The inhibition turned out to be 75.7% in [19] and 1.94% in assay [20].

As a reminder, the inhibition is the drop in the measured response relative to a control, in per cent.
